# Compound activity (PubChem)
# The list is not random: actives were taken first. Their share in the collection is about 3.9%.
# PLC-gamma1 inh = PLC-gamma1 enzyme inhibitors, primary screen, biochemical, fluorescence, purified enzyme | 1-phosphatidylinositol 4,5-bisphosphate phosphodiesterase gamma-1 (Homo sapiens), P19174 | fluorogenic substrate | inhibition, % at 12.2 µM | 370,000 compounds, 0.84% hits; in the data active means inhibition above about 9.5%
# Yeast superoxide = reduction of superoxide in aged yeast, primary screen, HTS; S. cerevisiae aged cells, superoxide DHE fluorescence; active compounds read low; superoxide response (% of plate mean), % at 10 µM; 330,000 compounds, 0.18% hits; AID 2690, 2010;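 active means superoxide response under a set limit, about three screen SD below normal, cut at about 65% in these data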;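 further: yeast aged for seven days with compound at 30 °C before DHE staining; 100% = average MFI of all compound-treated wells on the plate with controls excluded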
# HIF activator = HIF pathway transcriptional activators, primary screen, cell-based, U2OS HRE-luciferase, luminescence; U2OS HRE-luciferase reporter; normalized: DMSO 0%, desferrioxamine 100%; activation, % at 7.5 µM (by protocol); 300,000 compounds, 0.32% hits; AID 1910, 2009;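 active means mean activation of at least 10% of the iron chelator positive control signal, with at least half of replicates also reaching 10%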
# sPLA2-III inh = human group III sPLA2 inhibitors, primary screen, biochemical, QFRET, BODIPY PC-A2 liposome substrate. inhibition, % at 12.2 µM. Group 3 secretory phospholipase A2 (Homo sapiens), Q9NZ20. AID 743126, 2013. QFRET BODIPY PC-A2 liposome hydrolysis, fluorescence. 370,000 compounds, 0.56% hits;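 active means inhibition above mean plus 3 SD of compounds lying within the high and low control bounds, cut at about 19% in these data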;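 further: 0% = median of test compound wells and 100% = no enzyme DMSO wells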
# PLCb3 inh = human PLC-beta3 inhibitors, primary screen, biochemical, fluorescence | 370,000 compounds, 0.18% hits | inhibition, % at 12.2 µM | 1-phosphatidylinositol 4,5-bisphosphate phosphodiesterase beta-3 (Homo sapiens), Q01970 | AID 720704, 2013 | Purified PLC-beta3, fluorogenic substrate; in the data active means inhibition above about 11%;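 further: 0% = median of compound wells on plate and 100% = full blocker control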
# AHR act = AHR activators, primary screen, cell-based, luminescence, luciferase reporter, human. Aryl hydrocarbon receptor (Homo sapiens), P35869. AHR-responsive luciferase reporter cells. activation, % at 5 µM. 320,000 compounds, 2.5% hits. AID 2796, 2010; in the data active means activation above about 47%;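 further: 0% = vehicle wells and 100% = reference agonist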
# Target sequence (P35869 whole entry, looked up): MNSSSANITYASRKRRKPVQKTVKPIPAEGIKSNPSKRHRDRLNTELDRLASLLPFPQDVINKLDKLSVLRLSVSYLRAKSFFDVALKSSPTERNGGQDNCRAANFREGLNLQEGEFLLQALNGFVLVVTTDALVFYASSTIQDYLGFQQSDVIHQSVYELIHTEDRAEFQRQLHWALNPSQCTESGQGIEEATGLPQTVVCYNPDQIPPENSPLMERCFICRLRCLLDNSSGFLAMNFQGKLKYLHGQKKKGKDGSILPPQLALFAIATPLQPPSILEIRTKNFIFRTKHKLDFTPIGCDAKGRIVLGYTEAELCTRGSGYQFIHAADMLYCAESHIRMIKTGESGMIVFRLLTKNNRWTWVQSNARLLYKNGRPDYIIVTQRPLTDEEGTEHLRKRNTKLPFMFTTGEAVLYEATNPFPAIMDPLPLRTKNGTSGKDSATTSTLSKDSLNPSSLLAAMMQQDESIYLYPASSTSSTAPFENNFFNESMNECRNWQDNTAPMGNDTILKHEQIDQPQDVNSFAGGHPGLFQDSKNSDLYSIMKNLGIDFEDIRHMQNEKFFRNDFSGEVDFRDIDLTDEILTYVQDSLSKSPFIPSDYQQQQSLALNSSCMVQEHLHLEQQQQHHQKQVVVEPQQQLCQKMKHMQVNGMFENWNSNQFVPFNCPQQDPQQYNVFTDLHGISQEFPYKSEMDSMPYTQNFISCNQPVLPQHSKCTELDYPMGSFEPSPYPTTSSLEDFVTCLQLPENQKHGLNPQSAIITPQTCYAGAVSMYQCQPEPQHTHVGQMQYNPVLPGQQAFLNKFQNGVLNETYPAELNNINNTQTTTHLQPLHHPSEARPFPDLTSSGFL
# AHR act cf = AHR activators, confirmation, cell-based, luminescence, luciferase reporter, human | shares compounds with AHR act | human cells, AHR-responsive luciferase reporter | activation, % at 9 µM | 2,300 compounds, 87% hits | AID 2845, 2010; in the data active means activation above about 49%;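 further: HepG2 hepatoma cells carrying a DRE-driven firefly luciferase reporter; 0% = vehicle wells and 100% = reference agonist wells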
# PXR counter = human PXR activators, counter-screen for AHR activator project, cell-based, luciferase luminescence; cell-based PXR reporter; activation, % at 11.6 µM; 2,300 compounds, 88% hits; shares compounds with AHR act; in the data active means activation above about 11%;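 further: human hepatoma DPX-2 cells expressing full-length human PXR; 0% = DMSO and 100% = reference agonist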
# An asterisk follows results filed as active; i = inactive; x = not tested or not shown.
SMILES,PLC-gamma1 inh,Yeast superoxide,HIF activator,sPLA2-III inh,PLCb3 inh,AHR act,AHR act cf,PXR counter
COc1cccc(OC)c1C(=O)NC(=O)Nc1c(F)cc(F)cc1F,1,107,-1,0,-5,5,x,x
Cc1ccc(Nc2nc3ccccc3s2)c(C)c1,7,106,0,7,3,23,x,x
Cc1cc2c([nH]c3ccccc32)c2c1OC(C)(C)C=C2,1,121,4,-54,0,102*,119*,72*
COCCCNC(=O)c1cccn2c(=O)c3cc4ccccc4cc3nc12,-157,135,x,0,-270,92*,147*,13*
c1cncc(Nc2nc(-c3ccncc3)cs2)c1,0,79,0,1,-6,4,x,x
COc1cc2c(cc1NC(=O)c1cccc(S(=O)(=O)N(C)C)c1)oc1ccccc12,-13,110,3,1,-12,79*,65*,42*
O=C(N/N=C/c1ccc(O)cc1)c1ccc(COc2cc(Cl)ccc2Cl)o1,-115,107,0,-20,-140,115*,83*,28*
CS(=O)(=O)N(CC(=O)Nc1cccc([N+](=O)[O-])c1)c1ccccc1,-1,111,-1,-6,2,90*,48*,83*
CC(/C=N/NC(=O)c1cc(-c2ccncc2)nc2ccccc12)=C\c1ccco1,x,117,0,x,x,9,x,x
O=C(Nc1cc(-c2nc3ncccc3o2)ccc1Cl)c1cccs1,-5,90,0,-4,-11,134*,98*,47*
CCc1ccc(NC(=O)c2cc(S(=O)(=O)N3CCCC3)c[nH]2)cc1,x,103,0,x,x,23,x,x
O=C(NC(=S)N1CCCc2ccccc21)c1ccc(Br)cc1,-25,98,0,3,-28,88*,84*,20*
COC(=O)c1cc2c([nH]c3ccccc32)c(C)n1,x,x,-3,x,x,x,x,x
COn1c(-c2ccccc2)nc2ccc(Cl)cc21,-12,92,3,9,-23,4,x,x
Nc1c(C(=O)c2ccc(Cl)cc2)oc2ccccc12,-15,109,4,-6,-12,113*,169*,16*
COc1ccc2c(C)cc3n[nH]c(=S)n3c2c1,-425,108,0,14,i,29,x,x
COc1cc(C#Cc2c(-c3cncn3C)n(C)c3ccc(-c4ccc5[nH]ccc5c4)cc23)cc(OC)c1,-204,120,x,1,-275,105*,80*,28*
Cc1cccc(C(=O)N=c2sccn2C)c1[N+](=O)[O-],2,91,4,2,-6,99*,82*,142*
Cc1nn(-c2ccc(C(=O)O)cc2)c(=O)c2ccccc12,0,99,0,0,-2,1,x,x
Cc1cc(OC(C)C(=O)N(Cc2ccco2)C2CCS(=O)(=O)C2)ccc1Cl (stereo not given),x,100,0,x,x,0,x,x
Oc1ccccc1-c1cc(-c2ccccc2Cl)[nH]n1,-3,99,0,-38,-1,96*,115*,18*
Cc1sc(NC(=O)C2=COCCO2)nc1-c1ccc(Br)cc1,-9,98,0,-23,-12,99*,94*,34*
COc1cccc(-c2nnc(-c3ccc(C(F)(F)F)cc3)o2)c1,-6,93,4,-1,-11,-3,x,x
NS(=O)(=O)c1ccc(N/N=C/c2ccc(C(=O)O)cc2)c([N+](=O)[O-])c1,6,97,0,4,0,3,x,x
COc1ccc(Cl)cc1C(=O)N(Cc1nc(-c2cccc(C)c2)no1)C(C)C,-1,93,0,-26,2,11,x,x
SMILES,PLC-gamma1 inh,Yeast superoxide,HIF activator,sPLA2-III inh,PLCb3 inh,AHR act,AHR act cf,PXR counter
CCn1cc(Br)c(C(=O)Nc2ccc(Cl)cc2Cl)n1,-3,99,1,0,2,82*,126*,11*
CCc1nc(NCCCn2ccnc2)c2oc3ccccc3c2n1,4,101,0,-3,3,109*,114*,41*
CN(C)c1ccc([C@@H]2[C@@H]([N+](=O)[O-])[C@H]3C=Cc4ccccc4N3[C@H]2C(=O)c2ccc(Cl)cc2)cc1,-37,98,x,-1,-38,107*,98*,72*
COc1ccccc1NC(=O)CSc1nnc(-c2ccoc2C)o1,-4,107,x,-3,-4,-2,x,x
CCOc1ccc2c(c1)c(N=O)c(O)n2C,0,101,1,-37,2,94*,62*,10*
CCOC(=O)c1ccc2c(c1)nc(-c1ccc(F)cc1)c1nccn12,6,86,0,12,0,85*,99*,24*
Nc1nc(NCCCN2CCOCC2)nc(Nc2ccc(F)cc2)c1[N+](=O)[O-],4,98,0,-7,6,83*,15,29*
CC(=O)c1c(C)[nH]c(C(=O)NCCc2ccccc2)c1C,-1,98,2,0,2,116*,70*,79*
O=C(Nc1ccc(Cl)c(Cl)c1)c1ccc(Cl)c(Cl)c1,0,89,4,10,-14,168*,159*,33*
CN(C)c1ccc(N(C)C)c(C(O)(c2ccccc2)c2ccccc2)c1,2,x,x,13,1,x,x,x
O=C(NCC1OCCc2ccccc21)c1ccco1 (stereo not given),0,104,0,3,-4,86*,129*,14*
c1ccc2nc3c(nc2c1)OCC1CCCCN31 (stereo not given),-261,99,-14,3,-344,102*,104*,46*
CC(C)(C)c1nnc(NC(=O)c2ccc3c(c2)OCO3)s1,-4,108,2,-1,-6,39,x,x
N=C1S/C(=C\c2ccco2)C(=O)N1c1nccs1,-3,130,3,-10,-14,112*,111*,10*
C[C@H]1CN([C@@H](C)CO)C(=O)c2cc(Br)cnc2O[C@H]1CN(C)C(=O)c1cccnc1,1,x,x,8,1,x,x,x
